Sampled rows, rich in hits. Any-hit rate of the full collection: about 2.4%.
D2 ag-1 = activates the human D2 dopamine receptor | HEK293 T-REx D2 cells, calcium flux agonist mode | 340,000 tested, 0.53% active | P14416 | activation, % at 2 µM;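 active = activation over 3 SD above normal in the single-dose calcium agonist read, cut at about 30% in these data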; also: 0% is about no effect
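Agonism is scored from calcium flux in a force-coupled, inducible HEK293 cell line expressing D2, read kinetically for 180 s after compound addition against dopamine controls.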
D2 ag-2 = human D2 receptor agonism in beta-arrestin assay; P14416; DiscoveRx PathHunter D2 beta-arrestin, luminescence, 90 min; 100% = 57 uM dopamine signal; activation, % (concentration not given with the values); 360,000 tested, 0.084% active; AID 624465; in the data active = activation above about 40%; inconclusive = between about 15% and that limit
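DiscoveRx PathHunter D2 beta-arrestin cells (2,100/well) attached overnight, then compound-stimulated 90 min at 37 C in HBSS/10 mM HEPES/0.1% Tween-20 buffer; beta-galactosidase complementation read by luminescence after 1 h at ambient temperature. Dopamine 57 uM final (EC100) as control.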
D2 PAM-1 = positively modulates the human D2 dopamine receptor allosterically | HEK293 T-REx D2, calcium flux, EC20 dopamine potentiation | 340,000 tested, 0.34% active | AID 485347 | P14416 | potentiation, % at 10 µM;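 active = potentiation over 3 SD above the plate norm, cut at about 30% in these data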; also: 0% is about no effect
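Primary screen. Calcium kinetics in induced HEK293 T-REx D2 cells: compound pre-addition 180 s, EC20 dopamine, 180 s more.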
D2 antagonist = D2 dopamine receptor (human) antagonism | inhibition, % at 10 µM | 340,000 tested, 2% active | HEK293 TREx D2 cells, calcium flux, dopamine EC80; in the data active = inhibition above about 30%; inactive = below that, where a call was filed; also: 0% is about no effect
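Dopamine at EC80 is the agonist stimulus; test compounds precede it by 180 s. Calcium flux read kinetically in a force-coupled, inducible HEK293 T-REx D2 cell line.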
D2 PAM-2 = human D2 receptor positive allosteric modulation; 360,000 tested, 0.23% active; P14416; DiscoveRx D2 beta-arrestin cells, luminescence, 90 min; 100% = 57 uM dopamine signal; potentiation, % (no concentration beside the values); AID 624464; in the data active = potentiation above about 50%; inconclusive = mostly about 30% to 49%
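PathHunter D2 cells, attached overnight at 37 deg C, received compound in DMSO plus dopamine at EC20 (50 nM final) for 90 min at 37 deg C. Beta-arrestin recruitment was read as luminescence after 1 h with detection reagent at ambient temperature.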
D3 ag = activates human D3 dopamine receptor beta-arrestin recruitment | shares compounds with D2 ag-1 | DiscoveRx D3 beta-arrestin cells, luminescence, 90 min | Potency, µM (series often up to 76.9 µM), for the others: at the top dose activation, usual class: activators | 2,300 tested, 4% active | AID 720506;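 also: potency is read from the fitted curve at half-maximal effect; 100% = dopamine control response; nearly all actives have a fitted effect of over 70% in size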
Target sequence (P35462 whole entry, looked up): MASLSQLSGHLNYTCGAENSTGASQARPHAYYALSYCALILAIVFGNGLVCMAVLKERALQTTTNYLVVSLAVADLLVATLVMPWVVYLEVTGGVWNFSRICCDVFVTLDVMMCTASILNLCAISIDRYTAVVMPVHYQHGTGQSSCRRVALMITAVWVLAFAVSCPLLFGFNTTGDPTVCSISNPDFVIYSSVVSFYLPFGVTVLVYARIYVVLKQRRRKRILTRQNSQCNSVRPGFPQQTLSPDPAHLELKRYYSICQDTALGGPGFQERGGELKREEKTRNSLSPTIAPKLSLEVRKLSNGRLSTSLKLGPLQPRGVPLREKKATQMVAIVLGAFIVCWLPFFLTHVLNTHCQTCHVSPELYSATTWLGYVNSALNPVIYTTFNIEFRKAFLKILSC
D2 ag-3 = activates human D2 dopamine receptor in D3 counterscreen; 2,300 tested, 5.9% active; Potency, µM (highest dose often 76.9 µM), for inactives: at the highest dose activation, usual class: activators; shares compounds with D2 ag-1; AID 720507; DiscoveRx PathHunter D2 beta-arrestin, luminescence, 90 min; response scale: percent relative to full dopamine signal; also: potency is read from the fitted curve at half-maximal effect; % of control where 0% means no effect; nearly all actives have a fitted effect of over 70% in size
* marks the source's active call; other numbers are inactive results; ? = inconclusive; / = not tested or not shown. Unless noted, calls follow the shape of the dose curve; as a rule, active = well fitted activation curve with a large enough effect; inconclusive = small, poorly fitted or top-dose-only effect; inactive = flat fitted curve, though single readings scatter.

SMILES	D2 ag-1	D2 ag-2	D2 PAM-1	D2 antagonist	D2 PAM-2	D3 ag	D2 ag-3
CCOC(=O)c1sc2nc(CSc3ccccc3)nc(N3CCC(C(N)=O)CC3)c2c1C	0	2	12	-7	-2	/	/
COc1ccc(NC(=O)CN2C(=O)COc3ccc(S(=O)(=O)NC4CCCC4)cc32)cc1OC	0	/	-6	/	/	/	/
COc1ccc(-c2nc(CSCC(=O)NCCC(C)C)c(C)o2)cc1OC	-1	/	8	/	/	/	/
Cc1noc(C)c1C(=O)N1CCN(c2ccccc2O)CC1	0	-6	-1	-6	-20	7%	-1%
CC(SCc1cc(=O)n2c([nH]c3ccccc32)c1C#N)C(=O)O (configuration not stated)	1	0	-3	2	-8	/	/
COCCNC(=O)c1cccc(OC2CCN(C(C)COc3ccccc3)CC2)c1 (configuration not stated)	45*	-3	-15	25	-2	0%	13%
CCOC(=O)c1c(C)oc2c1c(CN1CCN(CCO)CC1)c(O)c1ccccc12	0	6	7	-10	22	/	/
C/C(=N\Nc1ccc(Cl)c(C(=O)O)c1)c1ccc(Br)s1	-2	2	1	47*	-4	/	/
COc1ccc(-c2cn3cccnc3n2)cc1NC(=O)COc1ccccc1	1	/	-3	/	/	/	/
Cc1ccc(CNC(=O)c2cc(-c3ccc(C)cc3)nc3n[nH]c(-c4cccc([N+](=O)[O-])c4)c23)cc1	0	/	-5	/	/	/	/
CCC(=O)NNc1ncnc2c1cnn2C	0	-6	-2	48*	-8	-6%	-6%
O=C(COc1cccc(F)c1)NNC(=O)Cc1ccc(S(=O)(=O)N2CCOCC2)s1	0	13	10	-29	-3	0%	-2%
O=C(CCC(=O)N1CC2CCCN2c2ccccc21)NCc1ccccc1F (configuration not stated)	0	/	5	/	/	/	/
Cc1c(Cl)cccc1NC(=O)CC(c1cccs1)N1Cc2ccccc2C1=O (configuration not stated)	-1	/	-16	/	/	/	/
OC(CSc1ccccc1Cl)CN1CCN(c2ccccc2F)CC1 (configuration not stated)	63*	?	-17	74*	20	45µM*	?
Cc1ccc(NC(=O)CSc2nc3ccc(NC(=O)COc4ccc(C)cc4)cc3s2)cc1	1	/	15	/	/	/	/
O=C(c1ccccc1OC(F)F)N1CCN(S(=O)(=O)c2ccc3c(c2)OCCCO3)CC1	1	2	5	1	-4	-1%	5%
Cc1c(CC(=O)NCc2ccc(F)cc2)c(=O)oc2cc(O)c(Cl)cc12	-1	/	-2	/	/	/	/
Fc1ccccc1N1CCN(CCCNc2ccc3nncn3n2)CC1	95*	43*	-25	90*	11	?	?
COc1ccc(-c2cc(C)no2)cc1S(=O)(=O)NCCCN1CCN(c2ccccc2)CC1	78*	7	-31	80*	-6	24%	?
COc1ccccc1Nc1nc(N)nc(CN2CCCCCC2)n1	-1	0	-6	-23	-12	/	/
COc1ccc(Nc2nc(N)nc(CN3CCN(c4ccccn4)CC3)n2)cc1	76*	?	-29	73*	4	3%	?
CCOC(=O)c1ccc(-c2c(-c3ccc(OC)cc3)oc(=O)c3cc(OC)c(OC)cc23)cc1F	/	1	/	/	3	-3%	-1%
O=C(C1CCCN1S(=O)(=O)c1cccc2cccnc12)N1CCN(c2ccccc2)CC1 (configuration not stated)	8	-3	5	7	-6	-19%	-4%
Cc1ccc(NC(=O)COc2ccccc2)c(NC(=O)c2ccccc2C)c1	/	-3	/	/	-6	/	/
SMILES	D2 ag-1	D2 ag-2	D2 PAM-1	D2 antagonist	D2 PAM-2	D3 ag	D2 ag-3
C=CCNCCCCOc1ccc(OCc2ccccc2)cc1	2	-5	16	26	-18	/	/
Nc1cc(=O)nc(SCC(=O)N2CCN(c3ccccc3)CC2)n1-c1ccc(F)cc1	28	0	-5	-19	-6	-21%	-1%
O=C(NCC(c1ccco1)N1CCN(c2ccccc2F)CC1)C(=O)NC1CCCC1 (configuration not stated)	26	-2	-6	4	2	/	/
O=C(NC(=S)Nc1ccc(CN2CCOCC2)cc1)c1ccccc1[N+](=O)[O-]	/	-1	/	/	-1	-21%	-1%
COc1cc(NC(=O)CCN2CCN(c3ccccc3F)CC2)cc(OC)c1	31*	10	-11	40*	-16	?	21%
S=C(Nc1ccccc1)N1CCN(c2ccccn2)CC1	45*	-3	-14	16	-2	-5%	4%
CC1(C)C=C(c2ccc(C=O)s2)CC(C)(C)N1C=O	0	2	10	19	-14	/	/
COc1ccc(Cn2c(=O)[nH]c3cc(C(=O)N4CCN(c5cc(Cl)ccc5C)CC4)ccc3c2=O)cc1	0	/	18	/	/	/	/
O=C(c1cccs1)N1CCN(Cc2ccccn2)CC1	78*	-1	-11	52*	-1	?	?
COc1cccc(CN2CCC(C(=O)N3CCN(c4ccccc4F)CC3)CC2)c1OC	27	3	9	-14	-8	2%	8%
CC(CCc1ccc(O)cc1)NC1C2CC3CC(C2)CC1C3 (configuration not stated)	38*	4	-24	71*	-20	-3%	10%
O=C(Nc1cccc(C(=O)N2CCOCC2)c1)c1ccc([N+](=O)[O-])cc1	39*	0	-4	-1	2	?	3%
COc1ccc2oc(C(=O)OCC(=O)N3CCN(C(C)=O)CC3)c(C)c2c1	1	-4	-2	-9	28	/	/
COc1cccc(-n2cc(C(=O)NCc3ccc(C)cc3)c3ccccc3c2=O)c1	0	/	8	/	/	/	/
Cc1cccc(Cc2c(C)nc3c(-c4ccccc4)c(C)[nH]n3c2=O)c1	-1	/	/	/	/	/	/
COc1cccc(OCC(O)CN2CCOCC2)c1 (configuration not stated)	-1	2	11	1	-21	/	/
CCCCN(C)C(=O)C1CCN(CCCc2ccccc2)CC1	6	-1	-1	18	-24	-5%	6%
O=C(NCC(c1ccco1)N1CCN(c2ccccc2F)CC1)c1ccco1 (configuration not stated)	32*	?	-10	54*	8	?	?

Screening results as filed in PubChem BioAssay.
